# About 4,300 (8.3%) of roughly 52,000 compounds were called active. This excerpt belongs to a sample that is enriched for actives. Values without a mark were called inactive. Rule as the data show it: active = survival mostly below about 52% (no sharp cut-off); inactive = mostly above about 56%.
# Tested on: DeltatarO mutant
# Assay: growth inhibition of S. aureus wild type versus tarO mutant, primary screen, teichoic acid synthesis inhibitors, RN4220, OD600 (AID 463173)
# Details: OD600, 18 h, hits give low values, screened at 18.75 µg/mL (by protocol)
row,SMILES,survival
1,Cc1ccc(NC(=O)CSc2ncc3c(n2)-c2ccc(Cl)cc2N(C)S3(=O)=O)cc1F,69%
2,CC(=O)Nc1ccc(NC(=O)c2ccc(COc3ccc(Cl)cc3Cl)o2)cc1,46% (active)
3,CCN(CC)c1cc(C)c2cc(NC(=O)/C=C/c3ccccc3OC(C)C)ccc2n1,71%
4,CN1C(=O)C(=C(C#N)C#N)c2cc(Br)ccc21,98%
5,O=C(Nc1ccc(F)c(F)c1)c1cc(S(=O)(=O)NC2CCCC2)ccc1F,118%
6,CCc1ccc2nc(N3CCCCC3)c(C#N)cc2c1,88%
7,COc1ccc(S(=O)(=O)c2nnn(-c3ccc(C)c(Cl)c3)c2C)cc1,99%
8,COc1ccc(CCNC(=O)CCSCc2ccccc2Cl)cc1OC,76%
9,CCN(c1ccccc1)S(=O)(=O)c1ccc(NC(=O)c2cc(=O)c3ccccc3o2)cc1,63%
10,COc1ccc(C(=O)Nc2nc3n(n2)C(c2ccc(F)cc2)C=C(c2ccc(Cl)cc2)N3)cc1 (stereo unspecified),54%
11,Cc1ccc(NC(=O)CCS(=O)(=O)c2cc(Br)cc3c2N(C(=O)C2CC2)CC3)cc1,90%
12,Cc1ccc(OC(C)C(=O)N2CCN(CCc3ccncc3)CC2)cc1C (stereo unspecified),52%
13,CCOc1ccc(CNC(=O)c2ccc(-c3nc(CS(=O)(=O)c4ccccc4)c(C)o3)cc2)cc1,76%
14,O=C1C(c2nc3ccccc3[nH]2)=C(O)c2ccccc21,74%
15,COc1ccc(CNC(=O)CCc2c(C)nn(-c3ccc(N4CCCCC4)nn3)c2C)c(OC)c1,52% (active)
16,CN1CCN(C(=S)NCC2CCCO2)CC1 (stereo unspecified),64%
17,Cc1cc2oc(C(=O)Nc3cccc(-c4nc5ccccc5o4)c3)c(C)c2cc1C,74%
18,COc1ccc(C2C=C(c3ccccc3)Nc3nc(NC(=O)/C=C/c4ccccc4)nn32)cc1 (stereo unspecified),59%
19,CNC(=O)c1c(NC(=O)c2cc(=O)c3ccccc3o2)sc2c1CCC2,94%
20,Cc1ccc(Nc2ccc(N3CCN(C(=O)c4cccc([N+](=O)[O-])c4)CC3)nn2)cc1,85%
21,CCN1CCCC1CNCC(=O)NC1(C)C2CCC(C2)C1(C)C (stereo unspecified),100%
22,O=C(NCc1cccc(Cl)c1)c1cccn1-c1nnc(N2CCCC2)s1,37% (active)
23,Cc1nc2sc(C(=O)Nc3ccc(F)cc3)c(N)c2c(-c2ccc(Br)cc2)c1C(=O)Nc1ccc(Cl)cc1,80%

row,SMILES,survival
1,COc1ccc(Nc2ncnc3onc(C)c23)cc1Cl,87%
2,Cc1c(Cl)cccc1NC(=O)CSc1nc(=O)[nH]c2c1CCC2,93%
3,CC(Oc1ccc(F)cc1)C(=O)Nc1nc(-c2ccc(F)cc2)ns1 (stereo unspecified),-2% (active)
4,N#Cc1ccc(NC2=NS(=O)(=O)c3ccccc32)cc1,68%
5,CCN(Cc1ccccc1)C(=O)Cn1c(=O)cc(C)c2c(C)nn(-c3cccc(F)c3)c21,72%
6,Cc1ccc(CNC(=O)c2nc(SCc3ccc(C)cc3)ncc2Cl)cc1,99%
7,CCOC(=O)c1c(-c2ccccc2)oc2ccc(N(C(C)=O)S(=O)(=O)c3ccccc3)cc12,60%
8,S=C(NCCCN1CCOCC1)N1CCN(c2ccccc2)CC1,84%
9,O=C(C1CC1)N1CCc2cc(Br)cc(S(=O)(=O)Nc3ccc(F)c(F)c3)c21,110%
10,COc1cccc(NC(=O)c2cc3c(-c4ccc(Cl)cc4)nn(C)c3s2)c1,84%
11,COC(=O)Cc1c(C)c2cc3c(c(C)c2oc1=O)OCN(CCc1ccc(F)cc1)C3,44%
12,CC1CCC(NC(=O)CN2CCC(n3nnc4ccccc43)CC2)CC1 (stereo unspecified),76%
13,CCc1ccc(CN(Cc2ccco2)C(=O)COc2ccc(Cl)c(C)c2)cc1,38% (active)
14,Cc1ccc(CN(Cc2ccco2)C(=O)c2ccc(Cl)cc2Cl)cc1,53%
15,COC(=O)c1ccc(OCC2c3cc(OC)c(OC)cc3CCN2C(=O)COc2ccc(Cl)cc2)cc1 (stereo unspecified),78%
16,COc1cc(Cl)c(C)cc1NC(=O)CCn1c(=O)c2cccn2c2cccnc21,83%
17,Cc1ccc(C2=Nc3ccccc3N(CC(=O)Nc3cccc(F)c3)C(=O)C2)cc1C,79%
18,Cc1ccc(NC(=O)Cn2c(=O)n(CCCCC(=O)NCc3ccccc3Cl)c(=O)c3ccccc32)cc1,83%
19,CCC1=Nc2cc(C(=O)NC3CCC(C)CC3)ccc2Sc2ccc(C)cc21 (stereo unspecified),39% (active)
20,CC1C(=O)Nc2ccc(S(=O)(=O)Nc3ccccc3Br)cc2NC1=O (stereo unspecified),90%
21,CCOC(=O)c1ccc(NC(=O)NCCOCCn2c(=O)oc3ccccc32)cc1,77%
22,Cc1cc(NC(=O)c2ccco2)cc(-c2nc3cc(Cl)ccc3o2)c1O,79%
23,O=C(Nc1cc2c(cc1C(=O)c1ccc(Br)cc1)OCCO2)c1ccc(Cl)cc1,102%

row,SMILES,survival
1,Cc1cccc(N2CCN(C(=O)CCS(=O)(=O)c3ccc4c(c3)CC(=O)N4C)CC2C)c1 (stereo unspecified),-2% (active)
2,Cc1ccn2c(Nc3ccccc3C)c(-c3ccccc3)nc2c1,0% (active)
3,CC1=C(C(=O)Nc2cccc(C(F)(F)F)c2)C2(CCCCCC2)OC1=O,32% (active)
4,CCc1ccc(NC(=O)CN(c2ccc(C)cc2)S(=O)(=O)c2c(C)nn(C)c2C)cc1,56%
5,COC(=O)CSc1nnc(COc2cccc3ccccc23)o1,46% (active)
6,CCOC(=O)c1ccccc1NC(=O)c1sc2ncn(CC)c(=O)c2c1C,68%
7,N#Cc1ccc(C(=O)NCc2ccc3c(c2)CCN3C(=O)c2ccc(F)cc2)cc1,83%
8,CCOc1ccccc1NC(=O)Cn1nnc2sc3c(c2c1=O)CCC(C(C)(C)C)C3 (stereo unspecified),106%
9,CC(=O)N1CCc2cc(S(=O)(=O)NC(Cc3ccccc3)C(=O)NCc3ccccc3)ccc21 (stereo unspecified),79%
10,Cc1ccc(C)c(CN2C(=O)c3ccccc3Sc3ccc(C(=O)NCCCOC(C)C)cc32)c1,89%
11,CCOC(=O)c1cnc2c(C)c(Cl)ccc2c1Nc1ccc(N2CCOCC2)cc1,43%
12,CCOC(=O)c1cccc(Nc2cc(-c3ccccc3)ncn2)c1,15% (active)
13,COC(=O)c1ccc(Cl)cc1NC(=O)N(Cc1ccc(C)o1)C1CCN(C(C)=O)CC1,95%
14,COc1ccc(Cc2nc3ccc(C(=O)NCc4cc(Br)ccc4OC)cc3o2)cc1,93%
15,COc1cccc(NC(=O)CSc2nc3ccccc3n2C)c1,37% (active)
16,CC(NC(=O)c1cc2ccccn2n1)c1ccccc1 (stereo unspecified),75%
17,Cc1nn(-c2ccc(F)cc2)c(-n2cccc2)c1C(=O)NCCCN1CCN(c2cccc(Cl)c2)CC1,94%
18,COc1ccccc1CNS(=O)(=O)c1ccc2c(c1)NC(=O)CC(=O)N2,89%
19,CCOc1ccccc1NC(=O)c1ccc2c(c1)CCN2S(C)(=O)=O,75%
20,CCOc1ccc(S(=O)(=O)NCCc2sc3nc(-c4ccc(F)cc4)nn3c2C)cc1,67%
21,COc1ccc(CC(=O)NCCc2sc(-c3cccc(F)c3)nc2C)cc1,68%
22,O=S(=O)(CCN1CCOCC1)c1ccc(Oc2ccc(S(=O)(=O)CCN3CCOCC3)cc2)cc1,70%
23,O=c1c2ccccc2n(Cc2c(F)cccc2Cl)c(=O)n1CCc1ccccc1,85%

row,SMILES,survival
1,CCc1ccc(N(CC(=O)N2CCCCC2)S(C)(=O)=O)cc1,105%
2,Cc1ccc(C(=O)CSc2nnc(-c3ccccc3)n2-c2ccccc2)cc1,99%
3,Cc1cc(CN2CCN(c3ccc(F)cc3)CC2)cs1,69%
4,Cc1cccc(-n2ncc3c(N4CCCC(C)C4)ncnc32)c1 (stereo unspecified),84%
5,COc1ccc(-c2nc(SCC(=O)Nc3ccccc3)c(-c3ccc(F)cc3)[nH]2)cc1OC,49%
6,O=C(O)CCSc1nc2ccccc2o1,87%
7,CCOc1ccc(CNC(=O)Cc2ccc(NC(=O)N3CCCCc4ccccc43)cc2)cc1OC,85%
8,CCCS(=O)(=O)N1CCCC(C(=O)NCCCOC)C1 (stereo unspecified),77%
9,COc1cccc(-c2nc3c(c(SCC(=O)Nc4cc(C)ccc4C)n2)Cc2c(CO)cnc(C)c2O3)c1,77%
10,Cc1ccccc1CNC(=O)CN1C(=O)CSc2ccc(S(=O)(=O)N(C)C)cc21,78%
11,Cc1ccc(-c2cc(C(F)(F)F)c(C#N)c(SCC(=O)Nc3ccccc3)n2)cc1,53% (active)
12,Cc1nn(C(C)(C)C)c(OC(=O)C(C)(C)C)c1Sc1ccccc1,-10% (active)
13,Cc1cccc(OCc2nnc(SCC(N)=O)o2)c1,91%
14,Cc1ccc(-n2ncc3c(NCCCN(C)C)ncnc32)cc1Cl,95%
15,Cc1ccc(CCNc2ncnc3onc(-c4ccc(F)cc4)c23)cc1,83%
16,COc1ccc2c(c1)CCc1c(C(=O)Nc3cnn(Cc4ccc(Cl)cc4Cl)c3)noc1-2,142%
17,O=C(O)c1c(-c2ccccc2)oc2ccc(OCc3c(F)cccc3Cl)cc12,29% (active)
18,CC(C)CCNC(=O)CCCn1c(=O)c2cccn2c2ccccc21,68%
19,CCSc1ncc(Cl)c(C(=O)N2CCN(c3ccccc3OC)CC2)n1,76%
20,COc1ccccc1OCCSc1nc2ccccc2n1CC(=O)N1CCOCC1,94%
21,Cc1ccc(NC(=O)Cn2c(=O)n(Cc3nc(-c4ccccc4)no3)c(=O)c3cc4c(cc32)OCO4)c(C)c1,62%
22,Cc1cc(C)c2c(=O)cc(C(=O)Nc3c(C)n(C)n(-c4ccccc4)c3=O)oc2c1,65%

# Source: PubChem BioAssay AID463173 (ICCB-Longwood Screening Facility, Harvard Medical School, 2010)
